From PubChem
TLR4-MyD88 BLA: inhibitors of TLR4-MyD88 association in cells, primary screen, cell-based, HeLa CL3-4, BLA complementation, FRET ratio | inhibition, % at 8.4 µM | HeLa CL3-4 TLR4/MyD88 BLA complementation | AID 861, 2007 | Toll-like receptor 4 (Homo sapiens) + Myeloid differentiation primary response protein … | 0.18% of 200,000 active; in the data active = inhibition above about 25%;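 note: 0% = vehicle and 100% = reference inhibitor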
ANO1 activ: TMEM16A chloride channel activators or potentiators, primary screen, cell-based, HTS; 0.3% of 340,000 active; B-score at 10 µM; AID 623877, 2012; HEK293 TMEM16A/YFP-H148Q/I152L, iodide quench fluorescence; stronger effect = lower value;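 active = fluorescence-ratio B-score plate-corrected deviation score at least 3 library SD below zero, with starting fluorescence score within 5 deviations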;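 note: channel opened by trigger with iodide after compound preincubation; score built on the fluorescence ratio of max minus min over baseline; more negative score means more quench and so TMEM16A activation or potentiation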
NOD2 RIPK2 PPI: NOD2-RIPK2 binding disruptors in cells, primary screen, fluorescence, CHO cells, BLA complementation. CCF4 ratio. 0.38% of 360,000 active. inhibition, % at 4.98 µM. Receptor-interacting serine/threonine-protein kinase 2 (Homo sapiens), O43353; in the data active = inhibition above about 21%;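 note: 0% = vehicle only and 100% = reference blocker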
TLR9-MyD88 block: inhibitors of TLR9-MyD88 association in cells, primary screen, cell-based, CHO, BLA complementation, fluorescence. inhibition, % at 4.98 µM. Toll-like receptor 9 (Homo sapiens) + Myeloid differentiation primary response protein …. 0.21% of 340,000 active. CCF4 FRET ratio;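 active = inhibition above the mean over all tested compounds plus 3 SD, cut at about 21% in these data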;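 note: 0% = DMSO only wells and 100% = clavulanate BLA inhibitor control wells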
GRK2 inh: compounds blocking aptamer binding on GRK2 – biochemical, human GRK2, bead flow cytometry, HTS, primary screen | Beta-adrenergic receptor kinase 1 (Homo sapiens), P25098 | FAM-aptamer displacement from GRK2 | inhibition of aptamer binding, % at 10 µM | 0.59% of 330,000 active | AID 488847, 2010;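 active = inhibition of aptamer binding above 40%, roughly 3 SD of noise, on plates passing a quality check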;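 note: median bead fluorescence of bound FAM aptamer so fluorescent compounds give negative values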
ANO1 block: TMEM16A chloride channel inhibitors, primary screen, cell-based, HTS; normalized B-score (activity score, 25-100; higher = stronger inhibition) at 10 µM; 1.2% of 310,000 active; HEK293 TMEM16A/YFP iodide influx fluorescence, ionomycin;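 active = ratio plate-corrected score three or more library SD toward inhibition, starting fluorescence score within five deviations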;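 note: score derived from kinetic fluorescence span divided by baseline fluorescence per well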
* marks the source's active call; other numbers are inactive results; i = inactive; . = not tested or not shown. Sampled rows, rich in hits. Any-hit rate of the full collection: about 2.2%.

SMILES | TLR4-MyD88 BLA | ANO1 activ | NOD2 RIPK2 PPI | TLR9-MyD88 block | GRK2 inh | ANO1 block
CCc1ccc(-c2cc(C)no2)cc1S(=O)(=O)N1CCC(C)CC1 | . | i | 12 | -2 | 0 | 25*
Cc1ccc(N2CCN(C(=O)CNS(=O)(=O)c3ccc(Br)s3)CC2C)cc1 (stereo unspecified) | -1 | i | -5 | 2 | 1 | 100*
Cc1ccc(C)n1-c1cccc(C(=O)O)c1 | . | . | . | . | 96* | i
COCCCNC(=S)N(Cc1ccccc1)Cc1nc2ccccc2c(=O)[nH]1 | -3 | i | -13 | 11 | 10 | 25*
CCSc1nnc(NC(=O)c2cccc(S(=O)(=O)N(C)c3ccc(C)cc3)c2)s1 | 5 | i | -4 | 0 | 10 | 25*
COc1cc(C(=O)NCC(=O)NCC(c2ccco2)N2CCCCC2)cc(OC)c1OC (stereo unspecified) | . | i | -18 | 2 | 0 | .
OCCN1CCN(c2ncnc3c2ncn3[C@H]2CN(Cc3cccc(C(F)(F)F)c3)C[C@@H](CO)O2)CC1 | . | . | 3 | . | . | .
CN(Cc1nc(-c2ccc(Cl)cc2)no1)C(=O)c1ccc2c(c1)OCO2 | . | i | -12 | 1 | 0 | 25*
COC(=O)c1ccc(CN2CCc3ccc(NC(=O)c4ccncc4)cc3C2)cc1 | . | i | -6 | -4 | 0 | 100*
Cc1ccc(NC(=O)CSc2nn(-c3ccc(Cl)cc3)c(=S)s2)cc1S(=O)(=O)N(C)C | 13 | i | 7 | 6 | 8 | 100*
O=[N+]([O-])c1cc([N+](=O)[O-])c2nonc2c1Nc1ccccc1O | . | i | 6 | 15 | 1 | 100*
O=C1/C(=C/c2ccc(N3CCOCC3)o2)SC(=Nc2ccccc2)N1CCc1c[nH]c2ccccc12 | 14 | i | 47* | 14 | 0 | i
COc1cc2ccccc2cc1C(=O)N(CCN(C)C)c1nc2c(F)cc(F)cc2s1 | . | i | -1 | -11 | 0 | 25*
CC(C)(C)c1ccc(NC(=O)c2cc(C3CCCN(C(=O)CCc4ccccc4)C3)on2)cc1 (stereo unspecified) | . | . | -10 | . | . | .
CCn1c(=NC(=O)CS(=O)(=O)c2ccc(C)cc2)sc2cccc(OC)c21 | . | i | -5 | -2 | 2 | 100*
O=C(COC(=O)c1cc([N+](=O)[O-])ccc1N1CCOCC1)c1ccccc1 | . | i | -15 | -7 | 0 | i
O=C(O)CNS(=O)(=O)c1ccc(C2CCCCC2)cc1 | -19 | i | -14 | -4 | 2 | i
CCCCc1ccc(NC(=S)NCc2cccs2)cc1 | -16 | i | -8 | -7 | 1 | 100*
COc1ccc(CCNC(=O)c2ccc(CN3CCC(Cc4ccccc4)CC3)cc2)cc1OC | -6 | -6.9* | 3 | -11 | 0 | i
Cc1ccc(CN2C3CCCC2CC(NC(=O)c2ccc(C)cc2)C3)cc1 (stereo unspecified) | 10 | i | -10 | 5 | 0 | i
C[C@@H]1CN([C@@H](C)CO)C(=O)CCCn2cc(nn2)CO[C@H]1CN(C)S(=O)(=O)c1ccc(Cl)cc1 | . | . | -14 | -15 | . | .
COc1ccc(C(=O)CSc2nnc(CNC(=O)c3ccccc3F)n2C)cc1OC | . | i | -3 | 5 | 0 | i
Cc1ccc(C(=O)N[C@@H](Cc2ccccc2)C(=O)N2CCC3(CC2)NCCc2[nH]cnc23)cc1C | . | -50* | -7 | -18 | 0 | i
Cn1c(=O)n(C)c2cc(NS(=O)(=O)c3ccc(C(C)(C)C)cc3)ccc21 | -13 | i | 8 | -5 | 0 | 25*
O=S(=O)(Nc1ncnc2sc3c(c12)CCC3)c1ccc2ccccc2c1 | -3 | i | 3 | 0 | 4 | 100*
C/C(=N\NC(=S)NCc1ccccc1)c1ccc2c(c1)OCCO2 | -5 | i | -10 | -4 | 1 | 25*
O=C(CCC(=O)Nc1cccc(C(F)(F)F)c1)NCC1CCCO1 (stereo unspecified) | . | i | -10 | -8 | 0 | i
